# According to PubChem BioAssay AID720651 (The Scripps Research Institute Molecular Screening Center, 2013):
# This is one part of the list. The source made the active and inactive calls. How the calls were made is not given here.
# Test: molecules binding r(CAG) RNA repeats, late stage dose response, late-stage follow-up, biochemical, fluorescence, dose response, powder samples (AID 720651)
# Conditions: r(CAG) RNA TO-PRO-1 dye displacement
smiles,measurement,value
O=C1CC(=O)N(Cc2ccccc2)C(=O)N1CCCCCCN1C(=O)CC(=O)N(Cc2ccccc2)C1=O,IC50,1440 nM (active)
